According to PubChem BioAssay (NCI):
The panel holds about 83,000 compounds, 20% with a hit somewhere; the sample as a whole holds those more often.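 Results are percent growth after 48 hours of single-concentration exposure. 100 means growth as in untreated cells, lower positive values show inhibition; negative values down to -100 show cell death.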 Active and inactive are the calls of the source. Rule for the calls: active = growth percent below 10; inactive = the rest.

Columns and labels:
Assay in all cases: NCI-60 one-dose screen, 48 h (100 = growth as untreated, 0 = no growth, -100 = all killed)
Settings in all cases: 10 µM unless noted
SR leukemia = tested on: SR leukemia
RPMI-8226 leukemia = tested on: RPMI-8226 leukemia
OVCAR-8 ovarian = tested on: OVCAR-8 ovarian
OVCAR-5 ovarian = tested on: OVCAR-5 ovarian
OVCAR-4 ovarian = tested on: OVCAR-4 ovarian
SK-OV-3 ovarian = tested on: SK-OV-3 ovarian
OVCAR-3 ovarian = tested on: OVCAR-3 ovarian
HS 578T breast = tested on: HS 578T breast
NCI/ADR-RES ovarian = tested on: NCI/ADR-RES ovarian
T-47D breast = tested on: T-47D breast
BT-549 breast = tested on: BT-549 breast
MDA-MB-435 melanoma = tested on: MDA-MB-435 melanoma
SW-620 colon = tested on: SW-620 colon
MCF7 breast = tested on: MCF7 breast
HCT-116 colon = tested on: HCT-116 colon
KM12 colon = tested on: KM12 colon
HCC-2998 colon = tested on: HCC-2998 colon

Measured: growth

COc1cc(/C=C\C(C)=N\Nc2ccccc2)ccc1O
inactive: SR leukemia 39.3% | RPMI-8226 leukemia 76.3% | OVCAR-8 ovarian 90.5% | OVCAR-5 ovarian 84.7% | OVCAR-4 ovarian 85.6% | SK-OV-3 ovarian 121% | OVCAR-3 ovarian 89.2% | HS 578T breast 92.1% | NCI/ADR-RES ovarian 77.4% | T-47D breast 68% | BT-549 breast 102% | MDA-MB-435 melanoma 69.7% | SW-620 colon 106% | MCF7 breast 82.4% | HCT-116 colon 91.4% | KM12 colon 52.8%

N#Cc1ccc(-c2csc(Nc3ccc4nc5n(c(=O)c4c3)CCC5)n2)cc1
inactive: SR leukemia 93.6% | RPMI-8226 leukemia 109% | OVCAR-8 ovarian 106% | OVCAR-5 ovarian 103% | OVCAR-4 ovarian 109% | SK-OV-3 ovarian 176% | OVCAR-3 ovarian 116% | HS 578T breast 115% | NCI/ADR-RES ovarian 105% | T-47D breast 102% | BT-549 breast 98.4% | MDA-MB-435 melanoma 103% | SW-620 colon 103% | MCF7 breast 92% | HCT-116 colon 96.2% | HCC-2998 colon 116% | KM12 colon 103%

OCc1n(Cc2ccc3ccccc3c2)cc[n+]1Cc1ccc2ccccc2c1
active: MDA-MB-435 melanoma 5.53%
inactive: SR leukemia 15.9% | RPMI-8226 leukemia 13.5% | OVCAR-8 ovarian 60.7% | OVCAR-5 ovarian 62.3% | OVCAR-4 ovarian 23.9% | SK-OV-3 ovarian 75.9% | OVCAR-3 ovarian 39.9% | HS 578T breast 66.1% | NCI/ADR-RES ovarian 103% | T-47D breast 31.3% | BT-549 breast 31.2% | SW-620 colon 67.7% | MCF7 breast 61.8% | HCT-116 colon 35.6% | HCC-2998 colon 39.8% | KM12 colon 39.3%

COP(=O)(OC)C(c1ccc(O)cc1)(c1ccc(O)cc1)c1ccc(O)cc1
inactive: SR leukemia 93.4% | RPMI-8226 leukemia 99.3% | OVCAR-8 ovarian 97.2% | OVCAR-5 ovarian 124% | OVCAR-4 ovarian 99.3% | SK-OV-3 ovarian 122% | OVCAR-3 ovarian 81.3% | HS 578T breast 98.8% | NCI/ADR-RES ovarian 92.3% | T-47D breast 104% | BT-549 breast 133% | MDA-MB-435 melanoma 118% | SW-620 colon 97.3% | MCF7 breast 109% | HCT-116 colon 82.7% | HCC-2998 colon 127% | KM12 colon 113%

Cc1nn(-c2nc3ccccc3s2)c(C)c1Oc1ccccc1O
inactive: SR leukemia 19.6% | RPMI-8226 leukemia 33.1% | OVCAR-8 ovarian 50.6% | OVCAR-5 ovarian 121% | OVCAR-4 ovarian 74.9% | SK-OV-3 ovarian 75.3% | OVCAR-3 ovarian 75.5% | HS 578T breast 39% | NCI/ADR-RES ovarian 101% | T-47D breast 87.1% | BT-549 breast 63% | MDA-MB-435 melanoma 72.4% | SW-620 colon 47.8% | MCF7 breast 81.7% | HCT-116 colon 27.4% | HCC-2998 colon 250% | KM12 colon 63.6%

CC1=C([Se]CC(OC(=O)[C@@H](CSSC(C)(C)C)NC(=O)C(C)(C)C)C(=O)NCCCCCC(=O)OCc2ccccc2)C(=O)c2ccccc2C1=O (stereo not given in full)
inactive: SR leukemia 29.2% | OVCAR-4 ovarian 14.5% | HS 578T breast 13.6% | T-47D breast 17.9% | MDA-MB-435 melanoma 14.2% | MCF7 breast 30.3%
active: RPMI-8226 leukemia -11% | OVCAR-8 ovarian 8.55% | OVCAR-5 ovarian -28.7% | SK-OV-3 ovarian -17.5% | OVCAR-3 ovarian 1.96% | NCI/ADR-RES ovarian -12.4% | BT-549 breast -64.2% | SW-620 colon 9.84% | HCT-116 colon -18% | HCC-2998 colon -63.9% | KM12 colon 6.76%

O=C(O)CCNS(=O)(=O)c1ccc(-c2ccccc2)cc1
active: HS 578T breast 9.34%
inactive: SR leukemia 88.9% | RPMI-8226 leukemia 69% | OVCAR-8 ovarian 97.7% | OVCAR-5 ovarian 107% | OVCAR-4 ovarian 101% | SK-OV-3 ovarian 107% | OVCAR-3 ovarian 114% | NCI/ADR-RES ovarian 108% | T-47D breast 108% | BT-549 breast 127% | MDA-MB-435 melanoma 102% | SW-620 colon 95.4% | MCF7 breast 106% | HCT-116 colon 108% | HCC-2998 colon 111% | KM12 colon 117%

COc1ccc(CNC(=O)c2c(C)n([O-])c3ccc(OC)cc3[n+]2=O)cc1
inactive: SR leukemia 90.4% | RPMI-8226 leukemia 94% | OVCAR-8 ovarian 87% | OVCAR-5 ovarian 103% | OVCAR-4 ovarian 105% | SK-OV-3 ovarian 126% | OVCAR-3 ovarian 187% | HS 578T breast 108% | NCI/ADR-RES ovarian 21.3% | T-47D breast 115% | BT-549 breast 83.5% | MDA-MB-435 melanoma 115% | SW-620 colon 107% | MCF7 breast 101% | HCT-116 colon 106% | KM12 colon 97.1%

CSc1nc(-c2ccc(O)cc2O)c2c(=O)[nH]c(Nc3ccc(S(=O)(=O)Nc4nc(C)cc(C)n4)cc3)nc2n1
inactive: SR leukemia 63.3% | RPMI-8226 leukemia 99.2% | OVCAR-8 ovarian 107% | OVCAR-5 ovarian 90% | OVCAR-4 ovarian 108% | SK-OV-3 ovarian 105% | OVCAR-3 ovarian 98.1% | HS 578T breast 119% | NCI/ADR-RES ovarian 97.5% | T-47D breast 91.5% | BT-549 breast 87.1% | MDA-MB-435 melanoma 196% | SW-620 colon 108% | MCF7 breast 113% | HCC-2998 colon 93.4% | KM12 colon 102%
